For experiment [1] the following is noted: Ebola virus entry reporter assay, green channel fluorescence. In general terms: Reporter assays use an easily measured gene product as a stand-in for the process of interest.
For experiment [2] the following is noted: Ebola virus entry cell assay, ratio channel.
The nature of experiment [3]: Immunotoxin (HA22) sensitization/mitigation study. Vehicle arm (PBS) (AID 1159510). Also: potency is read from the fitted curve at half-maximal effect. The note with it: cancer cells viability with PBS vehicle (HA22 study); series mostly up to 46.1 µM.
The nature of experiment [4]: Immunotoxin (SS1P) sensitization/mitigation study. Vehicle arm (DMEM) (AID 1159513). Also: potency is read from the fitted curve at half-maximal effect. The note with it: cell viability with vehicle (DMEM); series mostly up to 46.1 µM.
The nature of experiment [5]: High-throughput drug toxicity screening in the BPDCN cell line Gen2.2 (AID 1224824).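 Also: cells exposed to compounds for 48 h before reading.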 The conditions noted are these: Gen2.2 BPDCN cells; at 45.8 µM (top of the series) unless noted. In short, it runs like this: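 Gen2.2 cells (500/well) in phenol red-free RPMI with 10% FBS were exposed to compounds for 48 h at 37 °C, 5% CO2. Viability was read by CellTiter-Glo luminescence and normalized to DMSO (100%) and 9.2 uM bortezomib (0%).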

Experiment [6] is described as follows: High-throughput drug toxicity screening in the BPDCN cell line Cal-1 (AID 1224825). The conditions noted are these: Cal-1 BPDCN cell viability, qHTS; at 45.8 µM (top of the series) unless noted. The procedure, abridged:
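500 Cal-1 cells/well, RPMI + glutamine + 10% FBS (phenol red-free); cpd added by pin tool; 48 h, 37C, 5% CO2; CTG 15 min RT, lumi read. Normalised: DMSO 100%, bortezomib 9.2 uM 0%.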

Experiment [7] is described as follows: qHTS assay for measurement of the activity of small molecule inhibitors on Zika virus induced Caspase-3 activity in human iPSC derived neural progenitor cells (hNPCs) (AID 1224857; active = well fitted inhibition curve with a large enough effect; also: % of control where 0% means no effect; nearly all actives have a fitted effect of over 65% in size). The conditions noted are these: hNPCs ZIKV-induced caspase-3/7, Caspase-Glo luminescence, 6 h; series mostly up to 45.7 µM. In short, it runs like this:
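Pretreat hNPCs with compound 1 h; infect ZIKV 2 FFU/cell; 6 h 37 C, 5% CO2; Caspase-Glo 3/7, 30 min RT; luminescence; normalize to no-virus and virus-only wells.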
(In qHTS, concentration-response curves come from the screen itself.)

The nature of experiment [8]: qHTS assay for measurement of the activity of small molecule inhibitors on Zika virus induced Caspase-3 activity in human astrocytoma cells (AID 1224859; active = well fitted inhibition curve with a large enough effect;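 also: plate controls were ZIKV-infected untreated cells for no effect and uninfected cells for full effect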). The conditions noted are these: SNB-19 ZIKV-induced caspase-3/7, luminescence, 6 h; series mostly up to 45.7 µM. In short, it runs like this:
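Human SNB-19 astrocytoma cells in RPMI 1640 with 10% FBS receive compound one hour ahead of Zika virus at 2 FFU/cell. After 6 h infection, caspase-3/7 activity is detected by Caspase-Glo luminescence.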

Experiment [9] in a line: qHTS Screen of the MIPE 4.0 Collection Against Ewings Sarcoma (RDES) (AID 1259252; active = well fitted inhibition curve with a large enough effect; also: nearly all actives have a fitted effect of over 35% in size; also: potency is read from the fitted curve at half-maximal effect). The conditions noted are these: RD-ES Ewing sarcoma viability, CellTiter-Glo, 48 h; series mostly up to 45.8 µM. The procedure, abridged: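 CellTiter-Glo luminescence after 48 h compound exposure (titration) gave viability; percent activity used DMSO-treated cells as no inhibition and medium-only wells as full inhibition. Cells grown in RPMI/5% FBS, dosed 4 h post-seeding.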

Records with an inconclusive call do not appear. For part of these data: Results with a measured potency or affinity are listed apart. Active and inactive are the calls of the source.

Take `CC(=O)O[C@H]1C(=O)[C@@]2(C)[C@H]([C@H](OC(=O)c3ccccc3)[C@]3(O)C[C@H](OC(=O)[C@H](O)[C@@H](NC(=O)c4ccccc4)c4ccccc4)C(C)=C1C3(C)C)[C@]1(OC(C)=O)CO[C@@H]1C[C@@H]2O`: the call in experiment [1] and in experiment [2] was inactive.
On to `Nc1nc2[nH]cc(CCc3ccc(C(=O)N[C@@H](CCC(=O)O)C(=O)O)cc3)c2c(=O)[nH]1`, for which the figures for the Potency in [3] and in experiment [4] were 59 nM (active) and 187 nM (active), respectively.
For `CC(C)C[C@H](CN)CC(=O)O`, the cell viability, % of control (lower = more cytotoxic) in [5] came to 401%. Besides, the viability (% of control) in experiment [6] is 132%. Moreover, the outcome in experiment [7] and in [8] was inactive. Besides, the Potency entry in experiment [9] is “inactive”.
Take `CCCCCN(C)CCC(O)(P(=O)(O)O)P(=O)(O)O`: the molecule was called inactive in experiment [7].
On to `CNC(=O)c1ccccc1Sc1ccc2c(/C=C/c3ccccn3)n[nH]c2c1`, for which, in [3], the Potency was 6620 nM (active).
Turning to `Nc1nc(Cl)nc2c1ncn2[C@H]1C[C@H](O)[C@@H](CO)O1`, the Potency in experiment [3] was 9590 nM (active).
On to `C[C@]12CC[C@@H]3c4ccc(OC(=O)N(CCCl)CCCl)cc4CC[C@H]3[C@@H]1CC[C@@H]2OP(=O)(O)O`, for which, in [5], the cell viability, % of control (lower = more cytotoxic) is 99.3%. Besides, in experiment [6], the viability (% of control) came to 82.9%. Also, the Potency result in experiment [9] was “inactive”.
The corresponding values for `C[C@](O)(CS(=O)(=O)c1ccc(F)cc1)C(=O)Nc1ccc(C#N)c(C(F)(F)F)c1` are 14%, 5.28% and 1870 nM (active).

These data come from PubChem BioAssay (NCATS).
